Assay results published in PubChem BioAssay AID463173 (ICCB-Longwood Screening Facility, Harvard Medical School, 2010).
Among all 52,000 compounds or so, about 4,300 (8.3%) were called active. The sample as a whole holds a higher share of actives than the screen did. A number with no mark means an inactive call. Rule as the data show it: active = survival mostly below about 52% (no sharp cut-off); inactive = mostly above about 56%.

These compounds were tested on DeltatarO mutant (assay: growth inhibition of S. aureus wild type versus tarO mutant, primary screen, teichoic acid synthesis inhibitors, RN4220, OD600 (AID 463173)). Settings: OD600, 18 h, stronger effect = lower value, screened at 18.75 µg/mL (by protocol).

Row | Structure (SMILES) | survival
1 | O=C(NC1CCCC1)C(c1ccccc1)N(CC1CCCO1)C(=O)Cn1nnc2ccccc21 (configuration not stated) | 89%
2 | Cc1c(Cl)cccc1NC(=O)c1ccc(C(=O)Nc2cccc(Cl)c2C)cc1 | 81%
3 | Cc1cccc(OC(=O)c2snnc2C)c1 | 88%
4 | Cc1ccc(CNS(=O)(=O)c2cc3[nH]c(=O)c(=O)[nH]c3cc2C)cc1 | 47% (active)
5 | CCc1ccccc1N1CC(c2nc3ccccc3n2CCCCOc2ccccc2OC)CC1=O (configuration not stated) | 80%
6 | COc1ccccc1CNC(=O)CCn1c(=O)c2ccccc2n(CC(=O)Nc2ccc(C)cc2C)c1=O | 86%
7 | CCn1c(NCc2cccc(Cl)c2)nc2ccccc21 | 102%
8 | COc1cc(C(=O)Nc2cccc(OCc3cc(=O)n4cc(C)sc4n3)c2)cc(OC)c1OC | 90%
9 | Cc1ccc(-n2ncc(C(=O)N3CCN(c4ncccn4)CC3)c2C2CCN(C(=O)OC(C)(C)C)CC2)cc1 | 80%
10 | CCOc1ccc(NC(=O)Cn2c(=O)n(CC(=O)NCCc3ccccc3)c(=O)c3sccc32)cc1 | 71%
11 | CCOc1ccc(NC(=O)Cn2nc3c(cc2=O)CC(C)CC3)cc1 (configuration not stated) | 98%
12 | O=C(Nc1nnc(S(=O)(=O)N2CCCc3ccccc32)s1)c1cccc(F)c1 | 7% (active)
13 | CCOCCc1nn2c(=O)cc(COC(=O)c3ccccc3NC(=O)c3cccs3)nc2s1 | 58%
14 | O=C(NCCn1cc(SCc2ccc(C(F)(F)F)cc2)c2ccccc21)c1ccccc1F | 36% (active)
15 | Cc1ccc(Cl)cc1N1CCN(c2ncnc3onc(-c4ccc(F)cc4)c23)CC1 | 97%
16 | Cn1c(C(=O)NCc2ccccc2F)cc2oc3ccccc3c21 | 55%
17 | COc1ccccc1-c1cc2nc(C)c(CCC(=O)Nc3cc(C)ccc3C)c(C)n2n1 | 60%
18 | N#Cc1ccc(-c2cccs2)nc1SCc1c(F)cccc1Cl | 36% (active)
19 | O=C(Cn1cc(S(=O)(=O)Cc2cccc(Cl)c2)c2ccccc21)NCc1ccccc1Cl | 91%

Row | Structure (SMILES) | survival
20 | Cc1cc2oc(C(=O)Nc3sc4c(c3C(=O)NCc3ccccc3)CCCC4)cc(=O)c2cc1C | 39% (active)
21 | CCN(Cc1nc(-c2ccc(OC)cc2)oc1C)S(=O)(=O)c1ccc(C)cc1 | 95%
22 | CC(C)c1ccc(NS(=O)(=O)c2ccc3[nH]cc(C(=O)NCC4CCCO4)c(=O)c3c2)cc1 (configuration not stated) | 81%
23 | CCOc1ccc(-c2csc(/C(C#N)=C/c3ccc(Br)cc3)n2)cc1 | 55%
24 | CCN(CC)S(=O)(=O)c1ccc2nc(NC(=O)c3ccccc3OC)sc2c1 | 89%
25 | COc1cccc(CNC(=O)CSc2nc3ccccc3nc2Cc2ccc(C)cc2)c1OC | 74%
26 | Cc1ccc(C(=O)c2cn(Cc3ccccc3)c3nc(C)ccc3c2=O)cc1 | 76%
27 | Cc1ccc(S(=O)(=O)NCC(c2ccc(N(C)C)cc2)N2CCOCC2)cc1 (configuration not stated) | 57%
28 | CN(C)c1ccc(-c2nnc(SCC3CCCO3)n2C)cc1 (configuration not stated) | 82%
29 | Cc1cc(C)cc(NC(=O)Nc2cccs2)c1 | 26% (active)
30 | Cc1cccc(C(c2sc3nc(-c4ccco4)nn3c2O)N2CCN(c3ccccc3F)CC2)c1 (configuration not stated) | 67%
31 | Cc1cccc(N(C)C(=O)Cc2c(C(=O)O)[nH]c3ccccc23)c1 | 134%
32 | CCOc1ccccc1CNS(=O)(=O)c1ccc2[nH]c(=O)ccc2c1 | 81%
33 | Cc1ccc(CNc2nccn(-c3cc(C)cc(C)c3)c2=O)cc1 | 95%
34 | CCOC(=O)c1cc(-c2ccc(C)cc2)nn1Cc1ccccc1 | -12% (active)
35 | COC(=O)c1ccc(C(=O)OC)c(NC(=O)c2cc3nc(-c4ccc(C)cc4)cc(C(F)(F)F)n3n2)c1 | 83%
36 | Cc1noc(-c2ccc(-c3noc(-c4ccc(F)cc4)n3)cc2)n1 | 72%
37 | CCNC(=S)N1CCC(C(=O)c2ccc3c(c2)OCCO3)CC1 | 58% (active)
38 | Cc1ccc(C(=O)N(Cc2sccc2C)C2CCS(=O)(=O)C2)cc1 (configuration not stated) | 76%

Row | Structure (SMILES) | survival
39 | Cc1cccc(OCC(=O)N(Cc2ccc(C(C)C)cc2)Cc2ccco2)c1C | 49%
40 | COc1ccc(N(C)C(=O)c2cc3c(s2)-c2c(C)cccc2OC3)c(OC)c1 | -1% (active)
41 | Cc1ccc(Nc2nnc(-c3ccc(C)c(S(=O)(=O)N4CCN(C)CC4)c3)c3ccccc23)cc1 | 80%
42 | Cc1ccc(-c2cc(C(=O)N3CCN(S(=O)(=O)c4ccc(Br)s4)CC3)[nH]n2)cc1C | 83%
43 | O=S(=O)(c1ccc(Br)cc1)c1nc(-c2ccco2)oc1SCc1ccccc1Cl | 149%
44 | Cn1c(=O)c2c(nc(SCC(=O)Nc3ccc(F)cc3)n2Cc2ccccc2)n(C)c1=O | 89%
45 | CSc1ccc(CCNC(=O)c2cc3c(-c4ccccc4F)nn(C)c3s2)cc1 | 55%
46 | Nc1ncnc2sc3c(c12)CCCC3 | 57%
47 | CCOC(=O)c1noc2ncnc(Nc3cccc(C(F)(F)F)c3)c12 | 92%
48 | COc1ccc(-n2nc3c(N4CCCC(C(=O)NCCc5ccccc5C)C4)nnc(C)c3c2C)cc1 (configuration not stated) | 70%
49 | CCc1ccc(NC(=O)C(Cc2ccccc2)NS(=O)(=O)c2ccc3c(c2)c(=O)n(C)c(=O)n3C)cc1 (configuration not stated) | 45% (active)
50 | COc1cc(C2c3c(-c4ccccc4O)n[nH]c3C(=O)N2CCO)ccc1OCC(C)C (configuration not stated) | 99%
51 | CCCCSCCCNC(=O)c1c[nH]c2ccc(S(=O)(=O)Nc3cccc(OC)c3)cc2c1=O | 90%
52 | CCCC(CCC)C(=O)Nc1ccc(NC(=O)c2ccco2)cc1 | 98%
53 | Cc1ccc(CN2C(=O)C(O)(c3c(C)[nH]c4ccccc34)c3ccccc32)cc1 (configuration not stated) | 101%
54 | Cc1ccccc1Cn1c(=O)n(Cc2ccc3c(c2)OCO3)c(=O)c2oc3ccccc3c21 | 110%
55 | Cc1ccc(/C=C(\C#N)c2nc3ccccc3c(=O)[nH]2)cc1 | 93%
56 | CC(=O)c1ccc(NC(=O)CC2Oc3ccc(C)cc3NC2=O)cc1 (configuration not stated) | 85%
57 | COCCCNC(=O)CSc1nc2cc3c(cc2c(=O)n1CCCC(=O)NCc1ccc(OC)cc1)OCO3 | 83%
